According to PubChem BioAssay (NCI):
Compounds without any hit were thinned out: in the full panel of roughly 83,000, 20% have a hit.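 Each cell line was grown in a 96-well plate and treated with one concentration of compound for 48 hours. Values below 10 were considered active.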 The source made the active and inactive calls.

Assays:
Assay in all cases: NCI-60 one-dose screen, 48 h (100 = growth as untreated, 0 = no growth, -100 = all killed)
[1] = test system: HCT-15 colon; conditions: 10 µM unless noted
[2] = test system: HT29 colon; conditions: 10 µM unless noted
[3] = test system: SNB-75 CNS; conditions: 10 µM unless noted
[4] = test system: SNB-19 CNS; conditions: 10 µM unless noted
[5] = test system: U251 CNS; conditions: 10 µM unless noted
[6] = test system: SK-MEL-5 melanoma; conditions: 10 µM unless noted
[7] = test system: UACC-62 melanoma; conditions: 10 µM unless noted
[8] = test system: LOX IMVI melanoma; conditions: 10 µM
[9] = test system: SK-MEL-28 melanoma; conditions: 10 µM unless noted
[10] = test system: SK-MEL-2 melanoma; conditions: 10 µM unless noted
[11] = test system: EKVX NSCLC; conditions: 10 µM unless noted
[12] = test system: SN12C renal; conditions: 10 µM unless noted
[13] = test system: UO-31 renal; conditions: 10 µM unless noted
[14] = test system: TK-10 renal; conditions: 10 µM unless noted
[15] = test system: ACHN renal; conditions: 10 µM unless noted
[16] = test system: A498 renal; conditions: 10 µM unless noted
[17] = test system: CCRF-CEM leukemia; conditions: 10 µM unless noted
[18] = test system: MOLT-4 leukemia; conditions: 10 µM unless noted
[19] = test system: PC-3 prostate; conditions: 10 µM unless noted
[20] = test system: CAKI-1 renal; conditions: 10 µM unless noted

Measured: growth

Cc1cccc(Nc2nc3ccccc3nc2/C=C/c2ccc(F)cc2)c1
inactive: [1] 95.6% | [2] 86.4% | [3] 91.9% | [4] 92.8% | [5] 94% | [6] 88% | [7] 74.7% | [8] 101% | [9] 101% | [10] 98.3% | [11] 83.7% | [12] 90.9% | [13] 67.9% | [14] 151% | [15] 89.9% | [16] 112% | [17] 97.1% | [18] 80.9%

C=C1CC[C@@H]2[C@]3(C)COC(c4cn[nH]c4-c4ccccc4)O[C@@H]3CC[C@@]2(C)[C@@H]1C/C=C1/C(=O)OCC1O (some centres not stated)
inactive: [3] 105% | [4] 45.3% | [19] 33.3% | [10] 73.8% | [12] 21.9% | [15] 11% | [20] 11.4% | [16] 137%
active: [1] -81% | [2] -79% | [5] -18.6% | [7] -12.7% | [9] -55.2% | [11] -45.2% | [13] -0.824% | [14] -8.55% | [17] 2.72% | [18] 4.6%

COc1cc(/C=C/C(=O)c2nnn(-c3ccc(Cl)cc3)c2C)cc(OC)c1OC
inactive: [1] 12.4% | [2] 15.5% | [3] 22.5% | [4] 60.3% | [5] 17.3% | [6] 21.5% | [7] 28.7% | [9] 46.9% | [10] 51.3% | [11] 10.1% | [12] 15.5% | [13] 54% | [14] 86.7% | [15] 42.4% | [20] 43.2% | [16] 132%
active: [17] -19.2% | [18] -10.7%

CN(C)c1nc(NCCNS(=O)(=O)c2ccc(C(=O)/C=C/c3ccc(C(F)(F)F)cc3)cc2)nc(Nc2ccc(F)cc2)n1
inactive: [3] 54.6% | [4] 25.2% | [6] 16.2% | [11] 13.6% | [13] 25.5% | [14] 26.2% | [16] 49.6% | [17] 10.1%
active: [1] -92.5% | [2] -94% | [5] -99.2% | [7] -5.71% | [8] -100% | [9] -80% | [10] -7.74% | [12] -99.1% | [15] 1.99% | [20] 4.56% | [18] 0.0408%

COc1cc2c(c(OC)c1OC)C(=O)CC(c1cccc(NC(=O)c3cc(N)ccc3Cl)c1)O2 (configuration not stated)
inactive: [1] 22.3% | [2] 79.9% | [3] 43.7% | [4] 77.4% | [5] 65.6% | [6] 35.8% | [7] 61.7% | [9] 56.8% | [10] 32.7% | [11] 78.7% | [12] 64.6% | [13] 51.5% | [14] 106% | [15] 50.6% | [20] 50.3% | [16] 105% | [17] 22.5% | [18] 21.5%

COCOc1cc2c(=O)c(C)c(C(=O)N[C@@H](Cc3ccccc3)C(O)C(=O)NCc3ccccc3)oc2cc1OC (some centres not stated)
inactive: [1] 84.3% | [2] 43.3% | [4] 15.7% | [6] 10.6% | [9] 38.9% | [11] 78.4% | [12] 42.7% | [13] 81.5% | [14] 88.8% | [15] 83.7% | [20] 50.5% | [17] 96.1% | [18] 87.8%
active: [3] 3.85% | [5] -36.6% | [7] -14.8% | [10] -2.79% | [16] -6.29%

N#Cc1c(NCc2ccccc2)n[nH]c1Nc1ccccc1
inactive: [1] 42.4% | [2] 84.3% | [3] 57.4% | [4] 54.8% | [5] 45.9% | [19] 40.1% | [7] 64.9% | [8] 58.4% | [9] 79.1% | [10] 20.7% | [11] 52.8% | [12] 50.8% | [14] 75.5% | [15] 38.1% | [20] 33.4% | [16] 79% | [17] 18.3%

CCN(CC)C(=O)N/C(N)=N/c1nc2ccccc2s1
inactive: [1] 54% | [2] 62.5% | [3] 63.9% | [4] 56.5% | [5] 66.9% | [7] 43.7% | [9] 75.4% | [10] 65.5% | [11] 15.3% | [12] 50.1% | [13] 37.7% | [14] 53.7% | [15] 50.7% | [20] 36.6% | [16] 55.6% | [17] 41.9%
active: [6] -24.9% | [18] -4.3%

COc1cc(C2CC(c3cc(OC)c(OC)c(OC)c3)=NN2C(C)=O)ccc1OCc1ccc(F)cc1 (configuration not stated)
inactive: [1] 42.5% | [2] 28.1% | [3] 79.5% | [4] 60.9% | [5] 59.9% | [6] 29.7% | [7] 52% | [9] 73.2% | [10] 69.5% | [11] 59.4% | [12] 53.9% | [13] 29.7% | [14] 50.5% | [15] 59.2% | [16] 59.4% | [17] 59.9% | [18] 30.6%

C#CCOc1cc(N(CC)CC)ccc1C(C(=O)NC(C)(C)C)N(C(=O)C1CCc2cc(F)ccc2O1)c1ccc(Br)cc1 (configuration not stated)
inactive: [1] 65.4% | [2] 77.3% | [3] 98.9% | [4] 91.5% | [5] 87.2% | [6] 81% | [7] 61% | [8] 35.9% | [9] 80.2% | [10] 110% | [11] 55.3% | [12] 76.9% | [13] 51% | [14] 116% | [15] 83.2% | [16] 135% | [17] 63.6% | [18] 21.8%

COc1cc(CNC(=O)/C=C/c2ccc3c(c2)OCO3)ccc1OCc1cn(-c2ccc([N+](=O)[O-])cc2)nn1
inactive: [1] 97.3% | [2] 121% | [3] 106% | [4] 86.5% | [5] 96.2% | [19] 103% | [7] 78.9% | [9] 99.9% | [10] 118% | [11] 71.5% | [12] 82.6% | [13] 78.2% | [14] 106% | [15] 90.5% | [20] 64.3% | [16] 113% | [17] 99.5% | [18] 72.4%

N#Cc1c(-c2ccc(Cl)cc2)nc2n[nH]c(-c3ccc(Cl)cc3)c2c1-c1cccs1
inactive: [1] 41.9% | [2] 47% | [3] 77.5% | [4] 75.1% | [5] 58.6% | [19] 34.3% | [7] 60.9% | [9] 76.1% | [10] 58.6% | [11] 30.3% | [12] 45.7% | [13] 35.1% | [14] 97.3% | [15] 62.8% | [20] 39% | [16] 105% | [17] 38.1%
active: [18] 3.89%

CNC(=O)c1cccc(NC(=O)c2ccc3c(c2)nnn3/C(C#N)=C/c2ccccn2)c1
active: [1] -31.3% | [2] -84.4% | [5] -12.4% | [19] 2.89% | [7] -86.6% | [9] -76.6% | [10] -60.7% | [11] -30.5% | [12] -15.8% | [13] -7.22% | [14] -25.4% | [15] -24.2% | [17] -24.5% | [18] -19.2%
inactive: [3] 73% | [4] 71% | [20] 25.7% | [16] 115%

Cc1cc2nc3c4ccccc4n(CCNCCN(C)C)c3nc2cc1C
active: [1] 8.66% | [2] -40.1% | [6] -88.9% | [7] -87.8% | [9] -68.4% | [13] -16.5%
inactive: [3] 43.4% | [4] 35.3% | [5] 36.5% | [10] 25.4% | [11] 73.2% | [12] 25.3% | [14] 54.5% | [15] 11% | [20] 14.1% | [16] 75.4% | [17] 21.7%

NS(=O)(=O)c1ccc(NNC(=O)CCC(=O)c2ccccc2)cc1
inactive: [1] 104% | [2] 104% | [3] 91.9% | [4] 98.3% | [5] 101% | [19] 97.6% | [7] 99.9% | [9] 112% | [10] 107% | [11] 103% | [12] 92.5% | [14] 109% | [15] 101% | [16] 94.2% | [17] 75.1% | [18] 89.8%

S=C(Nc1ccccc1)Nc1ccc(OCc2nc3ccccc3[nH]2)cc1
inactive: [1] 29.5% | [2] 25.4% | [3] 27.4% | [4] 39.8% | [5] 34.5% | [19] 42% | [7] 33.6% | [9] 61.6% | [10] 24.6% | [11] 46.3% | [12] 47.1% | [13] 30.4% | [14] 72.3% | [15] 24.6% | [20] 18.9% | [16] 72.1% | [17] 28.9% | [18] 19.8%

COc1ccc2[nH]cc(-c3cc(N)n4nc(-c5cn(C)c6ccccc56)cc4n3)c2c1
active: [1] -83.4% | [2] -73.7% | [3] -52.4% | [4] -48.4% | [5] -85.3% | [19] -67.6% | [7] -76.5% | [8] -67.9% | [9] -92.9% | [10] -96% | [11] -82.8% | [12] -73.2% | [14] -95.3% | [15] -100% | [20] -96% | [16] -80.6% | [17] -39.3% | [18] -41.4%
